TRPV1 ag = HTS Assay for Compounds that Act as Agonists of the Vanilloid Receptor 1. TRPV1-expressing cells, Fluo-8 calcium influx, agonist mode. AID 540275, 2011. activation, % at 8.33 µM. 0.19% of 320,000 active; in the data active = activation above about 80%; inconclusive = between about 30% and that limit; note: 0% is about no effect
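Cells expressing TRPV1 were dye-loaded with Fluo-8 and read kinetically: 10 s baseline, 3 min after compound (agonist portion), then 2 min after EC20 capsaicin (allosteric enhancer portion). Calcium-bound dye fluorescence at 480/520 nm.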
TRPV1 PAM = HTS Assay for Compounds that Act as Potentiators of the Vanilloid Receptor 1. Transient receptor potential cation channel subfamily V member 1 (Homo sapiens), Q8NER1. potentiation, % at 8.33 µM. AID 540277, 2011. TRPV1-expressing cells, Fluo-8 calcium influx, capsaicin EC20 potentiation. 0.02% of 320,000 active; in the data active = potentiation above about 80%; inconclusive = between about 30% and that limit; note: 0% is about no effect
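Fluo-8 calcium influx in TRPV1-expressing cells, kinetic read (ex 480/em 520 nm). Compound added and read 3 min for agonist activity, followed by capsaicin at EC20 final and 2 min further read for enhancement.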
uPA generation = qHTS for Inhibitors of Cell Surface uPA Generation. cell surface uPA generation assay, qHTS. Potency, µM (top dose mostly 38.3 µM), without a hit: at the highest dose activity change, negative = inhibition, most hits filed as inhibitors. 0.31% of 330,000 active. AID 540303, 2011; active = well fitted inhibition curve with a large enough effect; inconclusive = small, poorly fitted or top-dose-only effect; inactive = no such curve, though single readings can be large or run the other way; tested in mouse RAW 264.7 cells; note: potency is the fitted concentration of half-maximal effect; % is set by controls: 0 for no effect and ±100 for the full control effect; nearly all actives have a fitted effect of over 55% in size
RORg inh = qHTS for inhibitors of ROR gamma transcriptional activity; Drosophila S2 Gal4-RORgamma UAS-luciferase reporter, 20 h; Potency, µM (series often up to 53.6 µM), without a hit: at the top dose activity change, negative = inhibition, most hits filed as inhibitors; 5.4% of 310,000 active; AID 2551, 2010; note: potency is the fitted concentration of half-maximal effect; % is set by controls: 0 for no effect and ±100 for the full control effect; nearly all actives have a fitted effect of over 60% in size
Target sequence (P51450 whole entry, looked up, the tested form may be a part): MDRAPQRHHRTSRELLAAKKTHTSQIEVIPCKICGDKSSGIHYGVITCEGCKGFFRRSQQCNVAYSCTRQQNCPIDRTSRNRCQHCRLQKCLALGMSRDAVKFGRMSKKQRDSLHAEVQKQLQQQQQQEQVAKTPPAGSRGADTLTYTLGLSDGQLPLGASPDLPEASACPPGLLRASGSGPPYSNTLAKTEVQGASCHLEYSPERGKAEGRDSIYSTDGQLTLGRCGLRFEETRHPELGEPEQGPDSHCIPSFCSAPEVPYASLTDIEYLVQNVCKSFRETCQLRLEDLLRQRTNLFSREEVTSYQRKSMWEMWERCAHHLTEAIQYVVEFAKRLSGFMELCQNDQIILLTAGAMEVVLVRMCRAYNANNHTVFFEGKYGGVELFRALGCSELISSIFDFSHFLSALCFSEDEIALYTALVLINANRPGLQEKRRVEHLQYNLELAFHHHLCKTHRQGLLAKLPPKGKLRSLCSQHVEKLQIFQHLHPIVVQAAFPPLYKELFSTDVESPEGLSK
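Compounds are pin-transferred onto Drosophila Schneider cells expressing a copper-inducible Gal4–ROR gamma transactivation domain fusion. After 1 hr, copper sulfate is added to 700 uM final; luciferase is read 20 hr later.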
Gal4-VP16 FLuc = VP16 counterscreen qHTS for inhibitors of ROR gamma transcriptional activity; Potency, µM (titrated, usually from 53.6 µM), for the others: at the top dose activity, negative = inhibition, most hits filed as inhibitors; Drosophila S2 Gal4-VP16 UAS-luciferase, luminescence, 20 h; 3.5% of 310,000 active;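 note: Gal4-VP16 expression switched on by copper sulfate through the metallothionein promoter; potency is the fitted concentration of half-maximal effect; % is set by controls: 0 for no effect and ±100 for the full control effect; nearly all actives have a fitted effect of over 50% in size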
* = called active by the depositor; i = inactive; u = inconclusive; x = no result shown; [ ] = dose if it differs, or a comment. Compounds with a hit are over-represented: about 5.8% of the library has one in this group of screens. Unless noted, calls come from the whole dose curve; as a rule, active = well fitted curve in the direction sought with a large enough effect; inconclusive = small, poorly fitted or top-dose-only effect, or another doubt; inactive = no such curve, though single readings can be large; an effect the other way counts as inactive or inconclusive.

SMILES | TRPV1 ag | TRPV1 PAM | uPA generation | RORg inh | Gal4-VP16 FLuc
COc1cc(N=c2ssnc2Cl)cc(OC)c1 | 7 | -18 | -2% | 4µM* | 7.1µM*
CC(C)OC(=O)c1cn(Cc2c(F)cccc2F)c2sc(-c3ccc(NC(=O)C(C)C)cc3)c(CN(C)Cc3ccccc3)c2c1=O | x | x | x | -28% | -20%
CCn1c(C)c(C(C)=O)c(N2CCN(c3ccccc3)CC2)nc1=S | 13 | -21 | 4% | -20% | 22%
Cc1ccc(C(C)NC(=S)NC2CCCCC2)c(C)c1 (stereo unspecified) | u | -7 | -4% | 3.2µM* | 3.5µM*
Cc1oc(-c2cccc(C(F)(F)F)c2)nc1CN1CCC[C@H]1CO | 14 | -24 | 0% | 11% | 0%
COc1ccc(-c2nc(NC(=O)c3ccc(OCC(=O)Nc4ccc(F)cc4)c(OC)c3)sc2C)cc1 | -5 | -9 | -5% | u | 20µM*
O=S(=O)(NC1CCCCCCC1)c1ccccc1 | 8 | 0 | 9% | 15% | -7%
COc1ccc(C(=O)NC(=S)NC(C)(C)C)cc1Br | 13 | -12 | 7% | 2µM* | 7.9µM*
c1ccc(-c2c3ccccc3nc3[nH]c4ccccc4c23)cc1 | -1 | 20 | -22% | 11µM* | u
O=[N+]([O-])c1cc(C=Nc2ccc3ccccc3c2)ccc1Br | 1 | 4 | 4% | 20µM* | u
C=CCNC(=S)/N=c1/ccccn1CCC | 3 | -9 | 6% | 5µM* | u
Cc1ccc2cccc(NC(=S)NC(=O)c3ccnn3C)c2n1 | u | 6 | 3% | u | u
CC(C)(C)OC(=O)N1CCC(NC(=O)c2nc[nH]c2C(=O)N2CCc3ccccc3C2)CC1 | 2 | 0 | 8% | x | x
CC1CCCCC1NC(=O)/C(C#N)=C/c1ccccc1F (stereo unspecified) | 30 | -10 | -12% | 11µM* | 11µM*
O=C(CCc1nc2ccccc2c(=O)[nH]1)N1CCN(S(=O)(=O)c2cc(Cl)ccc2Cl)CC1 | x | x | 16% | x | x
CCCC1=NN(C(=O)Cc2ccc(OC)cc2)C(O)(C(F)(F)F)C1 (stereo unspecified) | 4 | -2 | 36% | 13µM* | u
CCCn1c(=O)c(C(=O)NCCc2ccc(Cl)cc2)c(O)c2ccccc21 | -4 | 13 | 6% | 14µM* | u
CC(C)NC(=O)C1CCN(C2CCN(C(=O)Cc3ccc4c(c3)OCO4)CC2)CC1 | -2 | 4 | -5% | -21% | -8%
Cn1c(SCC(=O)NNC(=S)Nc2ccccc2)nnc1-c1ccccc1 | -2 | 3 | 1% | 0.89µM* | 1.4µM*
Cc1ccc2sc(NNC(=O)C3=COCCO3)nc2c1C | -1 | 7 | 0% | 5.6µM* | u
COC(=O)c1ccc(/C=N/NC(=S)NCCN2CCOCC2)cc1 | 1 | -2 | 0% | u | u
Nc1ccccc1SC1CC(=O)N(c2ccc3c(c2)OCO3)C1=O (stereo unspecified) | -6 | u | 2% | -1% | -4%
Cc1ccc(Cn2c(=N)n(CC(=O)c3ccccc3)c3ccccc32)cc1 | 10 | 3 | u | 13µM* | 14µM*
OC1c2ccccc2N=C2CCCN21 (stereo unspecified) | x | x | x | 17% | 7%
CCOC(=O)c1c(NC(=O)C(NCCN(C)C)c2ccccc2)sc2c1CCCC2 (stereo unspecified) | 1 | 4 | -1% | 3.5µM* | 11µM*
SMILES | TRPV1 ag | TRPV1 PAM | uPA generation | RORg inh | Gal4-VP16 FLuc
CC1CCN(S(=O)(=O)c2cc([N+](=O)[O-])ccc2Cl)CC1 | -4 | u | 7.9µM* | -12% | -22%
COc1cc(NC(=O)C(C)C)ccc1NC(=O)c1cc2ccccc2o1 | 3 | -4 | 14µM* | 37% | 19%
Cc1sc2nc(CN(C(=O)NC3CCCCC3)C3CCCC3)[nH]c(=O)c2c1C | -2 | -9 | 22% | 8.9µM* | 14µM*
Cc1ccc(OCCCn2c(CO)nc3ccccc32)cc1 | u | -13 | -9% | 26% | 1%
COc1cccc(/C=N/NC(N)=S)c1OCc1cccc(Cl)c1 | -2 | u | 3% | 2.8µM* | 4µM*
COc1cc(OC)c2cc(-c3ccncc3)cnc2c1 | x | x | x | -38% | -11%
CCOc1ccc2c(c1)c(N=NC(=N)N)c(O)n2C | -1 | -30 | -5% | -5% | 1%
COc1cc2c(cc1OC)C1O[C@](CCCCN3C(=O)c4ccccc4C3=O)(C2)OC2=C1C(=O)CC(C)(C)C2 | u | i | x | 28%[10 µM] | -5%[10 µM]
O=C(NCCS(=O)(=O)N1CCC2(CC1)OCCO2)c1ccc(F)cc1 | 1 | 14 | 3% | x | x
O=C(NCCc1nnc2ccc(SCC(=O)N3CCCC3)nn12)c1ccc(F)cc1 | 1 | 3 | 17% | -19% | -10%
COC(=O)CC1C(C)(C)C(=O)C2CC3=C(CC[C@]4(C)C3=CC(=O)OC4c3ccoc3)[C@@]1(C)C2=O (stereo partly specified) | x | x | x | -41% | 9%
CCOc1cccc(-c2cc(-c3n[nH]c(=S)n3CC)c3ccccc3n2)c1 | 1 | 3 | x | 0.13µM* | u
O=C(CC(c1ccco1)S(=O)(=O)c1ccccc1)c1ccc(F)cc1 (stereo unspecified) | 7 | -9 | x | 2.5µM* | 11µM*
Cc1nnc(N/N=C/c2ccc(-c3ccccc3F)o2)n1N | -3 | -1 | -9% | 7.9µM* | u
Cc1ccccc1-c1nn(-c2ccc(F)cc2F)cc1CNCCN(C)C | 7 | 10 | -3% | u | 2%
Cc1n[nH]c(=O)n1-c1ccc(OC(F)(F)F)cc1 | -1 | -17 | 6% | 26% | -6%
COc1cccc(NC(=S)NNC(=O)C(C)n2nc(C)c([N+](=O)[O-])c2C)c1 (stereo unspecified) | -2 | -1 | x | u | -18%
CCOC(=O)Cn1c(=NC(=O)c2cc(-c3cccs3)nc3ccccc23)sc2cc(S(N)(=O)=O)ccc21 | u | 1 | 6% | 16µM* | 11µM*
Cc1noc(C)c1-c1ccc2ncnc(NC3CC3)c2c1 | x | x | x | -25% | -16%
COc1ccccc1NC(C)=O | -2 | u | 4% | -15% | -1%
Cn1sc(=O)n(Cc2ccccc2)c1=O | x | x | x | 3.2µM* | u

Screens as filed in PubChem.
